RORgamma inh = ROR gamma (mouse) transcription inhibition | P51450 | Drosophila S2 Gal4-RORgamma UAS-luciferase reporter, 20 h | Potency, µM (highest dose often 53.6 µM), inactives show at the top dose activity change, negative = inhibition, usual class: inhibitors | actives 5.4% (n = 310,000); note: potency is the fitted concentration of half-maximal effect; nearly all actives have a fitted effect of over 60% in size
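Luciferase reporter read in Schneider cells carrying Gal4-RORγ (mouse) and UAS-Photinus luciferase; cells given compound 1 h before 700 uM copper sulfate induction, then incubated 20 h at ambient temperature.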
TSHR antag = blocks TSH signaling through the human TSH receptor. TSHR-expressing cells, TSH-stimulated cAMP HTRF, 2 h; hits give low values. activity change, negative = inhibition, % at 11.5 µM. actives 0.2% (n = 330,000). AID 504810;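 active = activity change below a set negative limit, meaning inhibition stronger than a set level, cut at about -70% in these data; inconclusive = activity change between two set negative limits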
Target sequence (P16473 whole entry, looked up): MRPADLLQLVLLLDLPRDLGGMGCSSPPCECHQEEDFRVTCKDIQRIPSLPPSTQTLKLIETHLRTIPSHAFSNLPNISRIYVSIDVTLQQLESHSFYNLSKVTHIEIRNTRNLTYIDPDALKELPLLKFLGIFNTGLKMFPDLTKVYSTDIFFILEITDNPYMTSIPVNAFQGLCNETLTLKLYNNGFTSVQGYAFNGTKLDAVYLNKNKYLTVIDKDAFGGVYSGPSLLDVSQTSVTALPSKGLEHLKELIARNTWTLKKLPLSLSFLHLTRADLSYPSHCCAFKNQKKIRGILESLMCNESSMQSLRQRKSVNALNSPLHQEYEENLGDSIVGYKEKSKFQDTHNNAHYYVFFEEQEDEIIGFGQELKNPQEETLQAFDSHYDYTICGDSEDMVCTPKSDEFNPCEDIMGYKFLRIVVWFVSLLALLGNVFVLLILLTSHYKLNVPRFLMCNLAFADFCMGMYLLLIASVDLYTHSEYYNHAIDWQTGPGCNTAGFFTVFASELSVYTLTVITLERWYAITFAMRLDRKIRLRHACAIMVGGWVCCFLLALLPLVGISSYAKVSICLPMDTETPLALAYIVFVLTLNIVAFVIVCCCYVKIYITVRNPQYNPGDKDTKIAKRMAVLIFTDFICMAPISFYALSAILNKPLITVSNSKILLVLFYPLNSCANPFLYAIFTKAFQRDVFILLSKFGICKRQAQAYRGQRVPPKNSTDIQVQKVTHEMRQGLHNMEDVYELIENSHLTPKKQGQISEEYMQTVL
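Read-out is FRET at 665 nm (cryptate excitation 337 nm) from a cryptate-tagged anti-cAMP antibody, competed by cell cAMP against cAMP-d2. Compounds are tested on freshly harvested TSHR cells challenged with 4nM TSH (EC80) for 2 hours at 37 deg C.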
FBPA coupling cs = coupling enzyme interference in Giardia aldolase counter-screen. activity change, negative = inhibition, % at 58.2 µM, hits read low. actives 0.67% (n = 290,000). coupling enzyme system counterscreen, AmpLite Red fluorescence; in the data active = activity change below about -30%
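Activity here indicates interference with the coupling reaction, not aldolase inhibition. Compounds at 57.5 uM final met coupling enzymes for 10 min at RT; substrate and AmpLite Red detection followed, with a 525/598 nm fluorescence read after 20 min.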
VP16 counter = counter-screen for ROR gamma inhibitors: Gal4-VP16 reporter; AID 2546; Drosophila S2 Gal4-VP16 UAS-luciferase, luminescence, 20 h; actives 3.5% (n = 310,000); Potency, µM (series often up to 53.6 µM), without a hit: at the highest dose activity, negative = inhibition, actives largely listed as inhibitors;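 note: Gal4-VP16 expression switched on by copper sulfate through the metallothionein promoter; potency is the fitted concentration of half-maximal effect; nearly all actives have a fitted effect of over 50% in size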
ELG1 DNA repair = inhibitors of ELG1-dependent DNA repair in HEK293T cells | Potency, µM (titrated, usually from 46.1 µM), inactives show at the highest dose activity change, negative = inhibition, hits mostly inhibitors | actives 2.3% (n = 330,000) | HEK293T ELG1-luciferase reporter, luminescence, 16 h; DNA damage induced by 5-fluorouridine | AID 504467; note: potency is the fitted concentration of half-maximal effect; nearly all actives have a fitted effect of over 55% in size
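Quantitative HTS, concentration-response format. 2,000 cells/well co-treated with 5-fluorouridine and compound, 16 hr in 5% CO2 at 37 °C; ONE-Glo luminescence read after 30 min.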
Active calls of the source: *; u = inconclusive; x = no result given; [ ] = remark or other dose. Hits are enriched below; roughly 8% of the tested compounds scored in any of these assays. Unless noted, calls come from the whole dose curve; as a rule, active = well fitted curve in the direction sought with a large enough effect; inconclusive = small, poorly fitted or top-dose-only effect, or another doubt; inactive = no such curve, though single readings can be large; an effect the other way counts as inactive or inconclusive. % is set by controls: 0 for no effect and ±100 for the full control effect.

SMILES | RORgamma inh | TSHR antag | FBPA coupling cs | VP16 counter | ELG1 DNA repair
CCOC(=O)C1CCCN(S(=O)(=O)c2ccc(S(=O)(=O)N(CC)CC)cc2)C1 (stereo unspecified) | 6.3µM* | -18 | 3 | 4.5µM* | u
Cc1cc(C(=O)CSc2nnc(N)s2)c(C)n1Cc1cccs1 | 8.9µM* | 4 | -5 | 11µM* | u
COc1ccc(CCC(=O)Nc2ccc(OC)c(S(=O)(=O)N3CCCCC3)c2)cc1OC | x | -15 | x | x | u
CCn1c(=S)[nH]c2cc(S(=O)(=O)N3CCCCC3)ccc21 | 10µM* | -6 | -1 | u | u
CC(C)OCCCNc1ncnc2c1[nH]c1ccccc12 | -1%[0.365 µM] | -34 | -4 | x | 9.2µM*
CC1=C([N+](=O)[O-])C(c2ccccc2)NC(=O)N1 (stereo unspecified) | 21%[1.91 µM] | 12 | 2 | 6% | -21%
COC(=O)c1ccc(NC(=O)CS(=O)(=O)c2ccccc2)cc1 | -5% | -13 | -1 | -8% | 29%
COc1ccc(/C=N/NC(=O)c2ccccc2OC)cc1COc1ccccc1[N+](=O)[O-] | u | 8 | 8 | -22% | 13µM*
CCC(C)c1ccc(OCCn2cc(/C=N/NC(=O)CSc3nnc(C)s3)c3ccccc32)cc1 (stereo unspecified) | u | 6 | -7 | 22µM* | -21%
CC(=O)N1CCc2cc(S(=O)(=O)NCCC(=O)NC3CCCc4ccccc43)ccc21 (stereo unspecified) | -19%[0.365 µM] | 7 | -7 | x | 13µM*
O=C(Nc1nnc(-c2cccs2)o1)c1cccc(Oc2ccccc2)c1 | 0.28µM* | 6 | 24 | 0.56µM* | -28%
COc1cccc(C2NC(=O)CCC2[N+](=O)[O-])c1 (stereo unspecified) | -3% | 0 | 4 | -1% | 7%
O=C(Nc1nnc(-c2ccc(F)cc2)o1)c1cccc([N+](=O)[O-])c1 | 0.4µM* | 4 | 3 | 0.79µM* | u
CC(=O)c1c(C)[nH]c(C(=O)OCC(=O)N2CCN(S(=O)(=O)c3ccc(C)cc3C)CC2)c1C | 23% | -18 | 5 | 1% | 18µM*
C=CCOC(=O)NC(c1ccc(F)c(F)c1)C(C(C)=O)C(=O)OC (stereo unspecified) | 1% | x | 0 | 5% | x
COc1ccc(Nc2nc(OC)nc(OC)n2)cc1 | 32% | -3 | 0 | -8% | u
Cc1ccc(NC(=O)c2cc(N3C(=O)C=CC3=O)ccc2N2CCOCC2)cc1Cl | 5.6µM* | -21 | -3 | 3.2µM* | 12%
CC1(C)CC(=O)C=C(NNC(=O)c2ccccc2O)C1 | 13µM* | -5 | x | 11µM* | u
CC(=Nc1ccccc1O)c1sc2ccccc2c1O | 2µM* | -4 | -7 | u | u
O=C(c1ccc(-n2nc(C(F)(F)F)c3c2CCCC3)cc1)N1CCOCC1 | 20% | 0 | 4 | 20% | 5.2µM*
COc1ccc(N=c2scc(-c3ccc(S(=O)(=O)N4CCOCC4)cc3)n2CCCO)cc1 | u | -24 | -2 | 5.6µM* | 15µM*
S=C(NC1CCCCC1)NC1CCCCC1 | 2.8µM* | x | x | u | x
CN(C)c1ccc(-c2nc(NCCc3cnc[nH]3)c3ccccc3n2)cc1 | u | x | -2 | u | x
CCOC(=O)c1cc(C)sc1NC(=O)CN1CCN(C(=O)C2CCCO2)CC1 (stereo unspecified) | -39% | -3 | x | -5% | -25%
CCOC(=O)c1cccc(NC(=O)CSc2nc3ccccc3c(=O)n2CC)c1 | 7% | 2 | 0 | -1% | -29%
SMILES | RORgamma inh | TSHR antag | FBPA coupling cs | VP16 counter | ELG1 DNA repair
Cc1ccc(S(=O)(=O)N2CCOCC2)cc1C(=O)NCC1CCCCC1 | x | 2 | x | x | 8%
COc1ccc2cc(C=NS(=O)(=O)c3ccc(C)cc3)n(C)c2c1 | x | 40 | x | x | 2%
COC(=O)N1CCC2(CC1)CN(C(=O)Nc1cccc(F)c1)C2 | 5% | x | 2 | 11% | x
NC(=S)N1OC[C@@H]2COc3ccc4ccccc4c3[C@@H]21 | u | 0 | 0 | 4% | 12µM*
O=C(COC(=O)Cc1ccccc1[N+](=O)[O-])NNC(=O)c1ccc([N+](=O)[O-])cc1 | x | 20 | x | x | 12%
Cc1cc(OCC(=O)NCCN2CCOCC2)c2c(C)c(C)c(=O)oc2c1 | -30% | -9 | 2 | -1% | u
COc1cccc(Cn2c(=O)c(CCc3ccccc3)nc3cncnc32)c1 | 16% | x | -2 | -3% | x
CCc1ccc(C(=O)N2CCN(c3ccc(NC(=O)c4cccnc4)cc3)CC2)cc1 | 22% | 2 | x | 3% | 23µM*
COC(=O)c1ccc(C(/C=C/[C@@H](C)C(=O)N(C)Cc2ccccc2)NC(=O)OCc2ccccc2)cc1 (stereo partly specified) | 44% | x | -1 | -18% | x
N/C(=N\OC(=O)c1ccc2ccccc2c1)c1ccccn1 | 4.5µM* | -17 | 1 | 7.9µM* | u
CCOC(=O)c1ccc(NS(=O)(=O)c2ccc(Cl)nc2)cc1 | 30% | -2 | 3 | 5% | -15%
Cc1ccc(CN2CCC(C(=O)Nc3cccc(-c4cccc(F)c4)c3)CC2)o1 | -24% | 2 | x | 10µM* | -16%
CC1(c2cccc(Br)c2)NC(=O)N(CC(=O)Nc2ccc(S(N)(=O)=O)cc2)C1=O (stereo unspecified) | -16% | 7 | 8 | 3% | 30%
COc1ccccc1C(=O)N1CCCC(c2nc(-c3cc(OC)c(OC)c(OC)c3)no2)C1 (stereo unspecified) | u | 6 | 0 | 6% | 7.3µM*
O=C(CSc1nc(-c2ccccc2)cs1)NC(=O)NCc1ccco1 | u | 12 | -3 | u | 18µM*
COc1ccc(NC(=S)NC(=O)c2csnn2)cc1 | u | -2 | 3 | 26% | 9%
CN(CC(=O)Nc1ccc(F)cc1)CC(=O)N1CCCCCC1 | x | 14 | x | x | -3%
C[C@](N)(C(=O)O)c1ccc(-c2nn[nH]n2)cc1 | 41% | x | -5 | 8% | x
Cc1cccc(NC(=S)NC(=O)c2ccc(Br)o2)c1C | 3.5µM* | 7 | 2 | u | u
COc1cccc(OC)c1C(=O)NC(=S)N1CCN(c2ccc(C(F)(F)F)cc2[N+](=O)[O-])CC1 | 7.1µM* | 3 | 4 | 22µM* | -20%
COc1ccc2oc(C)c(C(N)=O)c2c1 | 4% | 15 | 2 | -3% | 2%
CCO/C=N/Nc1nc(C(F)(F)F)nc2c1cnn2Cc1ccccc1 | -5% | -18 | 1 | -5% | u
